This is an account of results in PubChem BioAssay (EPA / NIEHS).

A word on the AC50: it is the concentration at which the activity in the assay is half-maximal.

The source made the active and inactive calls. Rule for the calls: active = hit-call score of the fitted dose curve at least 0.9, where 1 is the maximum; inactive = score below 0.9.

Read-out in the test: Lipase C (LIPC), LIPC (gene 3990)
In words: LTEA_HepaRG_LIPC: Life Technologies and Expression Analysis (LTEA) Assay for Lipase C (LIPC) using HepaRG (AID 2283514). Conditions: mRNA level, 48 h; actives raise or lower the signal. The protocol:
LTEA_HepaRG is a cell based, multiplexed-readout assay that uses HepaRG, a human liver cell line, with measurements taken at 48 hours after chemical dosing on a 96-well plate.LTEA_HepaRG_LIPC is one of 102 assay component(s) measured in the LTEA HepaRG cell culture assay. It is a marker of Steatosis.Data from the assay component LTEA_HepaRG_LIPC was analyzed into 1 endpoint. This assay endpoint, LTEA_HepaRG_LIPC, was analyzed with bidirectional fitting relative to DMSO as the negative control and baseline of activity. Using a type of inducible reporter, measures of mRNA induction for gain or loss-of-signal activity can be used to understand regulation of transcription factor activity. To generalize the intended target to other relatable targets, this assay endpoint is annotated to the esterase intended target family, where the subfamily is lipase.
A total of 1060 chemcials from the ToxCast library were tested in eight-point concentration-response experiments. Cell culture and cytotoxicity assays were conducted at Thermo Fisher Scientific's Custom Services facility (Madison, WI). A single lot of human HepaRG cells (Thermo Fisher Scientific, Frederick, MD) was used for the cell culture experiments. 96-well format collagen type I coated plates of human HepaRG cells were prepared using established methods. Briefly, cryopreserved HepaRG cells were thawed, plated at a density of approximately 100,000 cells/well in HepaRG Thaw, Plate, and General Purpose media (HPRG770, Thermo Fisher Scientific), and incubated for 48 hours. 0.5% DMSO was selected as vehicle control to balance the requisite need of DMSO in HepaRG cultures to maintain differentiation (for example, baseline metabolism, proportions of hepatocytes vs. cholangiocytes), while enabling further hepatic receptor pathway activation (for example, PXR and CAR) in response to chemical exposure. 48 hours after plating, the culture medium was replaced with HepaRG Serum-Free Incudtion Media. Cells were exposed to each test chemical in duplicate and maintained in CO2 incubators for another 48 hours. Chemical plates were thawed to room temperature and 200x concentrations of treatment groups were prepared. 8-point conentration-reponse curves were made with the highest exposure at 100 uM, followed by half-log dilutions, all in 0.5% DMSO. Each test plate contained variouse controls, induction positive controls (1mM phenobarbital), cytotoxicity positive controls ([…] aflatoxin B1), vehicle controls (0.5% DMSO), and total lysis controls (0.5% DMSO). Cell morphology images were taken using an Essen IncuCyte FLR automated microscope, with six 96-well plates imaged in about 24 minutes. Images were captured and exported and JPEG files. Spent culture media was transfered to black-well plates for the LDH assay, and remaining media was sorted at -80 C for later use. Cells were treated with RLT buffer and frozen until shipped for gene expression analysis. Total RNA was isolated from the cell suspension in 75 uL of Buffer RLT (Qiagen, Germantown, MD 20874) by Quintiles/Expression Analysis (Durham, NC) using a custom isolation procedure. Total RNA from each plate well was transferred to a preamplification plate. Fluidigm's 96.96 Dynamic ArrayTM (Fluidigm, Amsterdam, the Netherlands) technology was used for gene expression analyses by quantitative reverse transcription polymerase chain reaction (qRT-PCR, performed by Quintiles/Expression Analysis, Durham, NC)89. Standard TaqManTM Assays (Applied Biosystems/ThermoFisher Scientific, Foster City, CA) were used to assess the expression of 93 genes selected based on their selectivity and sensitivity to important hepatic receptors known to be modulated by environmental chemicals; importance in human hepatocyte functionality; and hepatotoxicity. […]
In the case of `O=CCCCC=O`, the call was inactive.
For `CN(C[C@@H](CC[N+]12CCC(C3CCCCC3)(CC1)CC2)c1ccc(Cl)c(Cl)c1)C(=O)c1cc(C(F)(F)F)cc(C(F)(F)F)c1`, the AC50 was 15.8 µM (active).
In the case of `CC1=CC(=O)/C(=C(/C)O)C(=O)O1`, the call was inactive.
In the case of `O=C(O)c1ccccc1C(=O)OCc1ccccc1`, the call was inactive.
Consider `CC(C)(c1cc(Br)c(O)c(Br)c1)c1cc(Br)c(O)c(Br)c1`, for which the compound was classed as inactive.
The same measure, in the same setting: for `O=C1O[C@H]([C@@H](O)CO)C(O)=C1O` the value was “inactive”.
Take `Clc1ccccc1C(c1ccccc1)(c1ccccc1)n1ccnc1`: the AC50 was 93.1 µM (active).
Turning to `c1ccc2ccccc2c1`, the call was inactive.
For `COCC(C)OCC(C)OCC(C)O` (stereo not given), the compound was called inactive.
Still for that read-out and setting: the entry for `CCCC(=O)OCCC(C)C` is “inactive”.
For the compound `O=c1c(-c2ccc(O)cc2)coc2cc(O)cc(O)c12`, the call was inactive.
With `NCc1cccc(C2CCN(C(=O)c3ccc(C#Cc4ccccc4F)o3)CC2)c1`, the concentration at half-maximal activity (AC50) was 76.6 µM (active).
As for `c1ccc2n[nH]nc2c1`, the compound was called inactive.
Consider `CCN(Cc1cccnc1)C(=O)c1cccc(Cl)c1[C@]1(C)C(=O)N(Cc2ccc(OC)cc2OC)c2ccc(Cl)cc21`, for which the AC50 is 19.9 µM (active).
For `CC(C)(C)c1cc(/C=C2\SC(N)=NC2=O)cc(C(C)(C)C)c1O`, the call was inactive.
Take `CCCOC(=O)c1cc(O)c(O)c(O)c1`: the result was inactive.
As for `OC12N=C(c3ccccc3)SC1Cc1cc(Cl)ccc12` (stereo not given), the AC50 was 17 µM (active).
On the same count and under the same terms, the figure for `Cc1cc2c(cc1C(F)(F)F)N(C(=O)Nc1ccc(Oc3cccnc3C)nc1)CC2` is 46 µM (active).
Consider `COc1cccc([C@H](O)C2CCN(CCc3ccc(F)cc3)CC2)c1OC`, for which the result was inactive.
`O=C(O)Cn1c(=O)n(Cc2ccc(Br)cc2F)c(=O)c2ccc(Cl)cc21`: the result was inactive.
Consider `CC(C)(C)c1csc(-c2cc3cc(OCc4ccccc4CC(=O)O)ccc3o2)n1`, for which the AC50 is 25.1 µM (active).
Turning to `CCCCCCCCCCCCO`, the compound was called inactive.
Same read-out and setting: the entry for `CCN(Cc1cccc(S(=O)(=O)O)c1)c1ccc(C(=C2C=CC(=[N+](CC)Cc3cccc(S(=O)(=O)O)c3)C=C2)c2ccccc2S(=O)(=O)[O-])cc1` is “inactive”.
In the case of `CC(=O)N1CCN(c2ccc(OC[C@H]3CO[C@](Cn4ccnc4)(c4ccc(Cl)cc4Cl)O3)cc2)CC1`, the concentration at half-maximal activity (AC50) was 18.3 µM (active).
Still for that read-out and setting: the figure for `Cc1oc2c(NC(=O)c3c(Cl)cccc3Cl)cccc2c1C(C)(C)O` is 37.6 µM (active); for `O=C(O)Cc1cc(I)c(Oc2ccc(O)c(I)c2)c(I)c1` it is 88.5 µM (active).
Turning to `CCCCCCCC[Si](OCC)(OCC)OCC`, the outcome was inactive.
On to `CC[C@H](NC(=O)c1cc(F)ccc1NS(=O)(=O)c1cccc2cccnc12)c1ccccc1`, for which the concentration at half-maximal activity (AC50) was 20.1 µM (active).
`CC1(C)NC(=O)N(c2ccc([N+](=O)[O-])c(C(F)(F)F)c2)C1=O`: the AC50 was 89.7 µM (active).
For the compound `O=C1c2ccccc2C(=O)N1CCc1noc(-c2ccc(CN3CCCCCC3)s2)n1`, the compound was called inactive.
`O=c1ccc2ccccc2o1`: the compound was called inactive.
On the same count and under the same terms, the entry for `O=C=NCCCCCCN=C=O` is “inactive”; for `NC(=O)c1nc(-c2cccc(-c3cc(F)ccc3OCC(F)(F)C(F)(F)F)c2)n[nH]1` it is “inactive”; for `CCO[Si](CCCNC(N)=O)(OCC)OCC` it is “inactive”.
Regarding `CN(C)c1ccc(C(=C2C=CC(=[N+](C)C)C=C2)c2ccc(N(C)C)cc2)cc1`, the AC50 is 3.01 µM (active).
Take `Clc1cc(Cl)c2c(c1)N=C1CCCCCN1C2`: the result was inactive.
The same measure, in the same setting: the entry for `CCCCCCCCN(C)CCCCCCCC` is “inactive”.
Consider `Cc1cc(F)ccc1-c1cc(N2CC[C@@H](O)[C@H]2CO)ncc1N(C)C(=O)C(C)(C)c1cc(C(F)(F)F)cc(C(F)(F)F)c1`, for which the AC50 was 18.6 µM (active).
On the same count and under the same terms, the figure for `CCCCCCCCCCCC[N+](C)(C)C` is 89.2 µM (active).
As for `CCOC(=O)O[C@H](C)OC(=O)c1ccc2c(c1)cc(C(=O)NC1CCN(C(C)C)CC1)n2Cc1cc(-c2ccc(Cl)s2)on1`, the outcome was inactive.
